# Source: PubChem
# A selection: hits, their analogues and other compounds. The true share with any hit is near 2.4%.
# POLB inh = inhibitors of human DNA polymerase beta; P06746; 340,000 tested, 1.3% active; Pol beta primer extension/strand displacement, fluorescence kinetic; Potency, µM (highest dose often 114 µM), for the others: top-dose activity change, negative = inhibition, most hits filed as inhibitors; further: on the % scale 0 is the no-effect control and ±100 the full control effect
#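 Human Pol beta at 10 nM; strand-displacement substrate 50 nM final. Compound exposure 15 min at room temperature before start, reaction 10 min at room temperature.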
# Pol iota inh = DNA polymerase iota (human) inhibition; Pol iota fluorescent replication assay, 10 min; Q9UNA4; Potency, µM (series often up to 115 µM), inactives show at the top dose activity, negative = inhibition, most hits filed as inhibitors; 390,000 tested, 1% active
#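 Pol iota at 10 nM preincubated 15 min with compounds at room temperature; reaction started with fluorescent substrate, 50 nM final. Fluorescence read kinetically at 0 and 10 min; buffer-only wells as negative control.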
# Pol kappa inh = DNA polymerase kappa (human) inhibition. Potency, µM (series often up to 107 µM), inactives show at the top dose activity, negative = inhibition, most hits filed as inhibitors. 400,000 tested, 0.53% active. Q9UBT6. purified Pol kappa, fluorescent DNA synthesis assay, 10 min; further: on the % scale 0 is the no-effect control and ±100 the full control effect
#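 50 nM final substrate added after 15 min RT preincubation of 10 nM Pol kappa with compound; fluorescence read at 0 and 10 min.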
# FEN1 inh = inhibitors of human flap endonuclease 1; P39748; 390,000 tested, 0.35% active; Recombinant FEN1 flap cleavage, fluorescence, 15 min; Potency, µM (highest dose often 114 µM), for the others: at the highest dose activity change, negative = inhibition, hits mostly inhibitors; further: on the % scale 0 is the no-effect control and ±100 the full control effect; nearly all actives have a fitted effect of over 65% in size
# Target sequence (P39748 whole entry, looked up): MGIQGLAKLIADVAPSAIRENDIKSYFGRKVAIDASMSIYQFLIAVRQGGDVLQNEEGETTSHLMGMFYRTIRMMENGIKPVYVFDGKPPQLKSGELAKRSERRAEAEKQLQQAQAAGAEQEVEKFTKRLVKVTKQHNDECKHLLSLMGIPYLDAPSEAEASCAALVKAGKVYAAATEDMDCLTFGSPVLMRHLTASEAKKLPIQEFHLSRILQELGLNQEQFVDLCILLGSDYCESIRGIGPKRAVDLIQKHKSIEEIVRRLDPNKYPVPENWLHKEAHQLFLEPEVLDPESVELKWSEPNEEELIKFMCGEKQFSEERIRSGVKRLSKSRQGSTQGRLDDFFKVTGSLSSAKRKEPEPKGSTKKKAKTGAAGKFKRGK
#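 In this screen, 50 nM flap DNA substrate was added to 10 nM FEN1 pretreated with compound for 15 min at room temperature; cleavage was followed with reads at 0 and 15 min, and Hill fitting gave concentration–response parameters.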
# WRN inhibitor = blocks human WRN helicase | Potency, µM (series often up to 114 µM), for the others: at the highest dose activity change, negative = inhibition, most hits filed as inhibitors | AID 651768 | WRN helicase unwinding, fluorescent forked duplex, kinetic | 360,000 tested, 0.46% active; further: on the % scale 0 is the no-effect control and ±100 the full control effect; nearly all actives have a fitted effect of over 55% in size
#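 Primary qHTS, 1536-well format. 20 nM WRN + compound, 15 min RT; start with 100 nM forked fluorophore/quencher duplex, 2 mM ATP (final); kinetic read ex 525/em 598 nm.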
# POLH inh = DNA polymerase eta (human) inhibition. recombinant Pol eta, fluorescent DNA replication assay. Potency, µM (titrated, usually from 114 µM), for the others: top-dose activity change, negative = inhibition, hits mostly inhibitors. Q9Y253. 390,000 tested, 1.2% active; further: on the % scale 0 is the no-effect control and ±100 the full control effect
#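 Pol eta (10 nM) was preincubated with compounds for 15 min at room temperature, after which fluorescent replication substrate (50 nM final) was added to start the reaction. Fluorescence was read kinetically at 0 and 10 min.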
# * marks the source's active call; other numbers are inactive results; ? = inconclusive; / = no result given; ! = a repeat was not active; [ ] = remark or other dose. The call rests on the fitted dose curve; in most records, active means well fitted curve in the direction sought with a large enough effect; inconclusive means small, poorly fitted or top-dose-only effect, or another doubt; inactive means no such curve, though single readings can be large; an effect the other way counts as inactive or inconclusive. Potency means the concentration at half of the fitted maximal effect.
SMILES,POLB inh,Pol iota inh,Pol kappa inh,FEN1 inh,WRN inhibitor,POLH inh
CCOC(=O)c1c2c3c(c(Cl)ccc3[nH]c1=O)C(=O)c1ccccc1-2,?,?,?,-4%,-19%[11.6 µM],79µM*
O=[N+]([O-])c1ccc(Cn2cc(-c3cccc(C(F)(F)F)c3)nn2)cc1,-4%,89µM*,?,-5%,-5%,-9%
COc1cc(C2CC(=O)Oc3ccc(O)cc32)cc(OC)c1OC (centres undefined),/,/,-17%,/,/,/
O=C(NCc1ccccc1)c1cccc(COc2ccc3c(c2)CCC3)c1,-26%,12%,-10%,-4%,0%,-13%
O=C(COC(=O)CNC(=O)C1CCCCC1)NC1CC1,/,-2%,1%,10%,/,/
CCc1cccc2sc(N(CCCN3CCOCC3)C(=O)CS(=O)(=O)c3ccccc3)nc12,/,89µM*,-38%,-34%,-29%,-27%
N#Cc1c(SCC(=O)Nc2ccc(Cl)cc2Cl)sc2c(O)cc(=O)[nH]c12,10%,32µM*,-41%,-3%,-3%[11.6 µM],25µM*
CC(C)C(C)N(Cc1cccc(C(=O)O)c1)C(=O)c1ccc2ccccc2n1 (centres undefined),/,22µM*,-16%,18%,8%,-12%
CCn1c(C)cc(C(=O)CSc2nnc(-c3ccco3)o2)c1C,/,-22%,-10%,-13%,1%,-9%
O=C(Nc1ccc(C(=O)Nc2ccc(C(=O)Nc3ccc(S(=O)(=O)O)c4cc(S(=O)(=O)O)cc(S(=O)(=O)O)c34)cc2)cc1)Nc1ccc(C(=O)Nc2ccc(C(=O)Nc3ccc(S(=O)(=O)O)c4cc(S(=O)(=O)O)cc(S(=O)(=O)O)c34)cc2)cc1,/,/,0.14µM*,/,/,/
Cc1ccc(S(=O)(=O)Nc2ccc(O)c3ncccc23)cc1,-16%,-13%,-23%,13µM*,-26%,2%
CC(=O)[C@]1(O)Cc2c(O)c3c(c(O)c2[C@@H](O[C@H]2C[C@H](N)[C@H](O)[C@H](C)O2)C1)C(=O)c1ccccc1C3=O,14µM*,7.9µM*,27µM*,/,32µM*,14µM*
O=S(c1ccccc1O)S(=O)c1ccccc1O (centres undefined),/,13µM*,?,?,14µM*,22µM*
O=C(O)Cn1c(CCS(=O)(=O)c2ccc(Br)cc2)nc2ccccc21,14µM*,74%,-36%,3%,?,20µM*
Cc1ccc(-n2c(CCC(=O)O)ccc2-c2cccs2)cc1Cl,2.5µM*,?,2%,-4%,/,1%
Cc1ccc(/C=c2\sc3nc(-c4cccs4)nn3c2=O)o1,18µM*,?,?,0%,-4%[11.6 µM],?
CC(C)N(Cc1ccccc1)c1ncnc2c1nnn2C,-2%,0%,-4%[60.1 µM],-7%,/,0%
Cc1ccc(NC(=O)C(=Cc2ccc(C(=O)O)cc2)C(=O)Nc2ccc(C)cc2C)c(C)c1,-25%,13µM*,8%,-2%,?,79µM*
Cc1cccc(CCNC(=O)c2ccc3c(c2)nc2n3CCCCC2)c1,7%,-3%,-5%[60.1 µM],-19%,/,-12%
Cc1nc(N=Nc2cc(S(=O)(=O)O)c3cc([N+](=O)[O-])cc(S(=O)(=O)O)c3c2)c(COP(=O)(O)O)c(C=O)c1O,2.8µM*,5µM*,9.5µM*,7.5µM*,/,0.63µM*
CC1CC(=O)c2c(cc3c(-c4c(O)cc(O)c5c(O)c6c(cc45)OC(C)CC6=O)c(O)cc(O)c3c2O)O1 (centres undefined),18µM*,1.1µM*,?,14µM*,?,10µM*
O=C(O)c1cc(N=Nc2ccc(O)c(C(=O)O)c2)ccc1O,/,/,3%[19.4 µM],/,/,/
CCCCCCn1cnc2c(c1=O)c1nc3ccccc3nc1n2/N=C/c1ccco1,45µM*,?,-17%,2%,-35%,?
CCNc1nc(NCC)n2c(SCC(=O)Nc3cccc(F)c3)nnc2n1,/,45µM*,?,5%,-31%,?
Cc1c(Cc2ccccc2)c(=O)oc2c(C)c(OCC(=O)N[C@@H](Cc3ccccc3)C(=O)O)ccc12,50µM*,-10%,-18%,-6%,-11%[11.6 µM],50µM*
SMILES,POLB inh,Pol iota inh,Pol kappa inh,FEN1 inh,WRN inhibitor,POLH inh
O=C(O)c1cc(S(=O)(=O)O)ccc1O,3%,1%,-14%,-2%,2%,-11%
O=C(Cn1ncn2c(cc3sccc32)c1=O)NCCc1ccccc1,34%,17%,7%,-3%,/,-2%
COc1ccc(C)cc1NC(=O)c1ccc2c(c1)C(=O)N(Cc1ccncc1)C2=O,/,19%,-14%,18%,-5%,-1%
COc1ccc(S(=O)(=O)Nc2ccc(S(=O)(=O)Nc3ccc(F)cc3)cc2)cc1C,7%,?,-3%,-11%,-12%,-14%
CN(C)c1ccc(/C=C/c2c(Br)cnc3ccccc23)cc1,/,-10%,-4%,-21%,/,/
CCN1/C(=C/C=C/c2sc3ccccc3[n+]2CC)Sc2ccccc21,/,?,11µM*!,3%,40µM*,40µM*
O=C(c1cccs1)N1CCN(Cc2cccnc2)CC1,26%,0%,-12%,6%,4%,22µM*
COc1ccccc1CCNC(=O)c1ccc(-c2nc(CSc3ccc(C)cc3)c(C)o2)cc1,22%,-3%,-12%,-12%,/,-20%
COc1cc2c(cc1OC)CN(Cc1nc3ccsc3c(=O)[nH]1)CC2,?,?,?,-13%,-35%,18µM*
CNC1=CN=C(c2ccccc2)c2cc(Cl)ccc2N1,/,/,-4%[60.1 µM],/,/,/
NC1CCc2ccccc21 (centres undefined),/,-1%,1%,-4%,/,/
COC(=O)c1ccc2c(c1)N(CC(=O)Nc1cccc(Cl)c1C)C(=O)c1ccccc1S2,?,26%,-10%[60.1 µM],6%,/,-20%
CO[C@@]1(NC(=O)Cc2cccs2)C(=O)N2C(C(=O)O)=C(COC(N)=O)CS[C@@H]21,13µM*,?,?,-1%,-15%,?
